# Screening results: PubChem, several laboratories
# An excerpt weighted towards active compounds, which were near 2.1% of everything screened.
# CHT allo act: human CHT allosteric activation; Q9GZV3; CHT-expressing cells, membrane potential dye, choline EC20; active compounds read high; LV-AA mutant CHT in HEK293 cells; AID 488977; B-score at 10 µM; hit rate 0.49% among 310,000;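 active = initial fluorescence not abnormally high and integrated response B-score, plate-corrected, over 3 SD above library mean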
# Target sequence (Q9GZV3 whole entry, looked up): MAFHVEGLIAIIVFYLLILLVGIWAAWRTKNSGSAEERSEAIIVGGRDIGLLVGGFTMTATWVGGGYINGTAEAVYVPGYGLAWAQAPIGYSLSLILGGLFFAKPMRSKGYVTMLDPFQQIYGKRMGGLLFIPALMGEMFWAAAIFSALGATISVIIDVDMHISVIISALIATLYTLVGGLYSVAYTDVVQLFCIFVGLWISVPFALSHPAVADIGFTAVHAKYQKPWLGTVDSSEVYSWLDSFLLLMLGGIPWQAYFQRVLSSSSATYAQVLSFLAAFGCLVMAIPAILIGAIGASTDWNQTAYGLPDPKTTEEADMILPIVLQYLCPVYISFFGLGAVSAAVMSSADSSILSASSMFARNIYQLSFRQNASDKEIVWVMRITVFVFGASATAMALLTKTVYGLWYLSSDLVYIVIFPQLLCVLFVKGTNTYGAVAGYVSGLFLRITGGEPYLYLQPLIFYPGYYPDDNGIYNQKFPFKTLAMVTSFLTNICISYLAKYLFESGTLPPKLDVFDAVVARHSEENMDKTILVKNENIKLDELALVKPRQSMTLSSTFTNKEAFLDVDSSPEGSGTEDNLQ
# CHT block: inhibitors of human choline transporter CHT; B-score at 10 µM; Q9GZV3; CHT-expressing cells, membrane potential dye, choline response; active compounds read low; hit rate 0.86% among 310,000;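 active = B-score over 3 SD under the library average, and starting fluorescence ratio not unusually high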;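 note: choline stimulus applied at its EC90 after an EC20 pre-addition; B-score computed on integrated fluorescence ratio after choline addition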
# EP2 mod: EP2 receptor (human) modulation; P43116; hit rate 0.83% among 260,000; AID 940; induction, % at 25 µM; EP2-expressing cells, cAMP HTRF FRET, PGE2 co-stimulation;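 active = compounds whose cAMP rise, as percent of the full-agonist control response, exceeds 60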;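 note: rat C6 glioma line stably carrying human EP2 under a CMV promoter; the protocol text gives 20 µM as final concentration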
# EP2 antag: EP2 receptor (human) inhibition; P43116; C6 glioma cells expressing human EP2, cAMP TR-FRET; cells stimulated with saturating PGE2; inhibition, % at 25 µM; hit rate 0.52% among 260,000; AID 1422;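 active = percent inhibition above 40 after rounding to a whole number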;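 note: rat C6 glioma host cells with rolipram phosphodiesterase inhibitor present; the protocol text gives 20 µM as final concentration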
# CHT act confirm: human CHT activation, confirmatory screen | AID 504833 | CHT-expressing cells, membrane potential dye fluorescence (FDSS); % of choline EC20–EC90 response window; HEK293 expressing CHT LV-AA mutant; choline added at its EC20 | activation, % at 10 µM | shares compounds with CHT allo act | hit rate 91% among 2,500;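 active = primary screen active, with duplicate mean activation above negative control mean plus 3 SD, cut at about 11% in these data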
# HEK293 MP dye: CHT activator counter-screen hit in parental HEK293 cells | shares compounds with CHT allo act | membrane potential dye fluorescence (FDSS); measured after EC20 choline addition | ratio readout change at 10 µM, hits read low | hit rate 62% among 2,500 | AID 623908;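 active = duplicate-averaged ratio beyond 3 SD from buffer wells, up or down, though filed actives are nearly all decreases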
# Numbers stand for hits; . = inactive; / = no result shown; ! = not active in a repeat.
SMILES,CHT allo act,CHT block,EP2 mod,EP2 antag,CHT act confirm,HEK293 MP dye
CCCC(c1nnnn1C(C)(C)C)N(Cc1ccccc1OC)Cc1cc2cccc(C)c2[nH]c1=O (stereo unspecified),/,/,.,.,/,/
CCn1c(=O)c2sccc2n(Cc2cc(C(=O)OC)ccc2OC)c1=O,.,.,/,/,36,.
Cc1c2c(n3c(nc4ccccc43)c1C#N)N(CCN1CCOCC1)CC2,7.9,.,.,.,54,-46
CCCc1cc(-c2nc(N)ncc2-c2csc(C)n2)c(O)cc1OC,.,.,.,.,/,/
COc1ccc2sc(C)[n+](C)c2c1,11,.,.,.,39,-30
CC(=O)n1cc(CN(CCCn2ccnc2)Cc2ccc(C)s2)c2ccccc21,/,/,.,.,/,/
COc1ccc(N2CCN(c3oc(COc4ccc(Cl)cc4Cl)nc3C#N)CC2)cc1,9.5,.,.,.,27,.
COc1ccc2c3c(cccc13)C(=O)N(O)C2=O,.,.,.,.,40.9,-30.5
Cc1ccc2cc(CN(Cc3ccc(F)cc3)Cc3nnnn3C3CCCC3)c(=O)[nH]c2c1,.,.,.,.,/,/
COCCNc1ccnc2c(Cl)cccc12,6.3,.,.,.,57,-61
CC(C)n1c(=O)oc2cc(S(=O)(=O)NCCCN(C)c3ccccc3)ccc21,/,/,.,.,/,/
CCOc1ccc(-n2c(-c3ccccc3)c[n+]3c2CCCCC3)cc1,13,.,.,.,44,.
Cc1cc(OC(C)C(=O)NCCCN2CCOCC2)c2c(C)c(C)c(=O)oc2c1 (stereo unspecified),6.4,.,/,/,62,-48
CCCc1cc(=O)oc2c3c(cc(OCC(=O)NCC4CCC(C(=O)O)CC4)c12)OC(C)(C)CC3 (stereo unspecified),.,.,/,/,.,.
CCN(CC)c1ccc(CN2CCc3c(nc(C)[nH]c3=O)C2)c(O)c1,/,/,.,.,/,/
O=C(Nc1ccccc1Cl)NC1CC2CCCC(C1)N2Cc1cccs1 (stereo unspecified),/,/,.,.,/,/
O=C(NC1CCCCC1)C(c1ccccc1)N(Cc1ccc2c(c1)OCO2)C(=O)c1ccccn1 (stereo unspecified),/,/,.,.,/,/
COc1ccc2[nH]cc(C(=O)CN3CCN(c4ncccn4)CC3)c2c1,/,/,.,.,/,/
Cc1cc(NCCCN2CCOCC2)n2c(nc3ccccc32)c1C#N,6.3,.,.,.,55,-91
CCN1CCN(C(=S)Nc2ccc3nc(N4CCN(C)CC4)cc(C)c3c2)CC1,6.9,.,.,.,41,-34
Cc1cc(C[n+]2ncsc2N)c2ncccc2c1,.,.,.,.,73.2,-23.4
CCNS(=O)(=O)c1cc(-c2nnc(OC)c3ccccc23)ccc1C,7.71,.,/,/,.,.
O=C(CCC1CCCCC1)NCCN1C2=NC[C@H](Cc3ccccc3)N2C[C@H]1Cc1ccc(O)cc1,6.8,.,.,.,40,.
C/C(=N\Nc1ccccn1)c1ccc(C#N)cc1,.,.,.,.,30,-56
CCOc1cccc(C(=O)Nc2nc3ccc(NC(C)=O)cc3s2)c1,/,/,.,.,/,/
SMILES,CHT allo act,CHT block,EP2 mod,EP2 antag,CHT act confirm,HEK293 MP dye
CCOc1ccc(C(C(=O)NC2CCCC2)N(Cc2ccccc2)C(=O)c2nsc(Cl)c2Cl)cc1 (stereo unspecified),.,.,.,.,.,.
N=c1c2c3c(sc2ncn1CCN1CCOCC1)CCCCC3,.,.,.,.,69,-32
COc1ccc(C2=CSC3=NCCN23)cc1[N+](=O)[O-],.,.,/,/,/,/
CCCCn1cnc2sc3c(c2c1=N)CCCC3,.,.,.,.,53,-41
Cc1ccc2cc(C(c3nnnn3Cc3ccccc3)N3CCN(C4CCCCC4)CC3)c(=O)[nH]c2c1 (stereo unspecified),/,/,.,.,/,/
CCOc1ccc2[nH]c(=O)c(CN(Cc3nnnn3Cc3ccc(F)cc3)C3CCCC3)cc2c1,/,/,.,.,/,/
NC(=O)c1ccc(=O)n(Cc2ccc(F)c(F)c2)c1,.,.,/,/,/,/
O=C1CNC(=S)N1CCc1ccc(Cl)cc1,.,.,.,.,/,/
Nc1ccc(N2CCCCC2)cc1N1CCCCC1,7.9,.,.,/,49,-32
Cc1ccc2nc3ccc(N4CCCC4)nn3c(=O)c2c1,.,.,.,.,44.3,-46.4
O=C1c2cc(S(=O)(=O)NCCO)ccc2-c2ccc(S(=O)(=O)NCCO)cc21,.,.,.,.,41.0,-35
N#CC(C#N)=C1c2cc(S(=O)(=O)NCCO)ccc2-c2ccc(S(=O)(=O)NCCO)cc21,9.53,.,.,.,54.1,-51.8
Cc1cc2c(cc1C)C(O)CC1(CCN(CC(O)c3ccc4ccccc4c3)CC1)O2 (stereo unspecified),/,/,.,.,/,/
COc1nnc(-c2ccc(N3CCOCC3)c(NC(=O)C3CCCCC3)c2)c2ccccc12,.,.,.,.,.,.
CCN(C(=O)COc1cccc2cccnc12)C1CCS(=O)(=O)C1 (stereo unspecified),.,.,.,.,52,-38
COc1ccc(C[C@H]2CN3C(=NC[C@@H]3C)N2CCNC(=O)CCC2CCCCC2)cc1,.,.,.,.,.,.
CCOc1ccc(-c2nc(C#N)c(NCc3ccc4c(c3)OCO4)o2)cc1,.,.,.,.,/,/
Cc1ccccc1OCC(O)CNC1CCC(NCC(O)COc2ccccc2C)CC1 (stereo unspecified),.,.,/,/,21,.
Cc1cc(=O)n2nc(-c3ccccc3)sc2c1C#N,6.43,.,.,.,28.7,-26.5
O=C(Nc1nnc(-c2cccs2)s1)c1ccccc1,/,/,.,.,/,/
Cc1ccc(-c2nnn(CC(=O)N(c3ccccc3C)C(C(=O)NC(C)(C)C)c3ccc(C)o3)n2)o1 (stereo unspecified),/,/,.,.,/,/
CCOC(=O)c1cc(-c2ccccc2)nc2c1c(C)nn2-c1ccccn1,8.6,.,.,.,.,.
CS(=O)(=O)N1CC=CC1C(=O)NCCCc1ccc(F)cc1 (stereo unspecified),/,/,.,.,/,/
O=C(NCc1cccnc1)/C(=C\c1ccc(-c2ccc(Cl)c(Cl)c2)o1)S(=O)(=O)c1ccccc1,6.7,.,.,.,14,.
Cc1cc(N2CCN(C)CC2)nc(N2CCOCC2)n1,8.4,.,.,.,45,-91
SMILES,CHT allo act,CHT block,EP2 mod,EP2 antag,CHT act confirm,HEK293 MP dye
CCOC(=O)c1c(C)n(C)c2ccc(OC)c(NC(=O)CCN3CCC(Cc4ccccc4)CC3)c12,.,.,.,.,.,.
COc1ccc(OC)c(C(c2nnnn2C2CCCC2)N2CCN(c3ccccc3F)CC2)c1 (stereo unspecified),.,.,66!,.,35,.
Nc1nc2c(s1)COc1ccccc1-2,.,.,.,.,/,/
Cc1sc2ncnc(NCCCn3ccnc3)c2c1C,.,.,.,.,48,-51
COc1ccc(-c2csc(N(CCCN(C)C)C(=O)c3cccs3)n2)cc1,.,.,.,.,36,-43
O=C(C[n+]1ccc2ccccc2c1)c1cccc2ccccc12,.,.,.,.,/,/
CNC(=S)N(Cc1cc2ccc(C)c(C)c2[nH]c1=O)CC1CCCO1 (stereo unspecified),/,/,.,.,/,/
